Test results taken from PubChem BioAssay (NCI).
Compounds without any hit were thinned out: in the full panel of roughly 79,000, 15% have a hit. No stated cut-off is given here; in the data, active means growth inhibition above about 70%; inactive means the rest.

Legend:
[1] = NCI Yeast Anticancer Drug Screen. Data for the rad50 strain (AID 155);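 further: 0% = growth of vehicle-only cultures of the same strain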; conditions: S. cerevisiae rad50 strain growth inhibition; at 50.0 µM; stronger effect = higher value
Procedure, shortened: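 Cells are treated with compound, grown, and their growth is then scored against vehicle-only cultures of the same repair-deficient yeast strain.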

[2] = NCI Yeast Anticancer Drug Screen. Data for the mec2-1 strain (AID 157); conditions: S. cerevisiae mec2-1 strain, at 50.0 µM, stronger effect = higher value
Procedure, shortened: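 Growth inhibition is read against vehicle-treated controls after compound exposure of the mec2-1 yeast strain, which is defective in DNA damage repair or cell cycle control.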

[3] = NCI Yeast Anticancer Drug Screen. Data for the sgs1 mgt1 strain (AID 161);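 further: 0% = growth of cultures given vehicle only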; conditions: S. cerevisiae sgs1 mgt1 strain, at 50.0 µM, stronger effect = higher value
Procedure, shortened: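 This yeast growth screen uses a strain with defined DNA-repair lesions; compound-treated growth is compared with vehicle-treated growth.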

[4] = NCI Yeast Anticancer Drug Screen. Data for the cln2 rad14 strain (AID 165);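 further: 0% = growth equal to vehicle treated cultures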; conditions: S. cerevisiae cln2 rad14 strain, at 50.0 µM, stronger effect = higher value
Procedure, shortened: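 Growth inhibition, relative to vehicle-treated controls, is the read-out. The test organism is a yeast strain with defined genetic alterations, cln2 rad14.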

[5] = NCI Yeast Anticancer Drug Screen. Data for the bub3 strain (AID 167); conditions: S. cerevisiae bub3 mutant strain, at 50.0 µM, stronger effect = higher value
Procedure, shortened: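 Part of a panel of yeast mutants defective in DNA damage repair or cell cycle regulation. Each strain is grown with compound, and inhibition is calculated relative to solvent-treated cultures.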

[6] = NCI Yeast Anticancer Drug Screen. Data for the mlh1 rad18 strain (AID 175); conditions: S. cerevisiae mlh1 rad18 strain growth inhibition; at 50.0 µM; stronger effect = higher value
Procedure, shortened: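 Cells of a genetically altered yeast strain, deficient in DNA damage repair, were treated with compound. Their growth was then compared with that of vehicle-treated cultures to give inhibition.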

Measured: growth inhibition

CC(=O)Nc1ccc2nc(C)cc(Cl)c2c1
inactive: [1] 25.5% | [2] -3.45% | [3] 9.4% | [4] -8.8% | [5] 6.55% | [6] 4.35%

COc1ccc(C)cc1S(=O)(=O)c1ccc(C)cc1[N+](=O)[O-]
inactive: [1] 6.6% | [2] -2.85% | [3] 2.15% | [4] 34.5% | [5] 23.3% | [6] -15.4%

CCN(CC)C(COC(=O)Nc1ccccc1)COC(=O)Nc1ccccc1
inactive: [1] 1.85% | [2] -2.3% | [3] 0.6% | [4] -13.8% | [5] -18.9% | [6] 3.05%

CC(C)=CCNc1ncnc2c1ncn2CCC#N
inactive: [1] -24.1% | [2] -6.55% | [3] -16.9% | [4] 5.1% | [5] -35.8% | [6] -21.4%

c1csc(NC(Nc2nccs2)C23CC4CC(CC(C4)C2)C3)n1
inactive: [1] 28.1% | [2] 12.7% | [3] -1.4% | [4] 20.6% | [5] 1.1% | [6] 7.45%

CCCCCCCCCCCCCCCCSc1cccc(C)c1
inactive: [1] 17.7% | [2] 3.65% | [3] 22.1% | [4] -13.2% | [5] 1.3% | [6] 17.1%

CC(C)(C)C(=O)[CH-]C(=O)C(F)(F)F.CC(C)(C)C(=O)[CH-]C(=O)C(F)(F)F.CC(C)(C)C(=O)[CH-]C(=O)C(F)(F)F.[Ru+3]
inactive: [1] 25.8% | [2] -4.65% | [3] 1.7% | [4] -1.35% | [5] 8.5% | [6] 24.4%

C[n+]1ccc(/C=C/c2ccc(O)c(O)c2)c2ccccc21
inactive: [1] 49.8% | [2] 33.5% | [3] 41.2% | [4] 20.5% | [5] 3.5% | [6] 43%

O=S(=O)(c1ccc(OCCOc2ccc(S(=O)(=O)N3CCOCC3)cc2)cc1)N1CCOCC1
inactive: [1] 0.55% | [2] 7.75% | [3] 12.6% | [4] -15.4% | [5] 2.95% | [6] -14%

COC(=O)c1c(O)cc(OC)cc1OCc1ccccc1
inactive: [1] 10.7% | [2] -4.4% | [3] -4.8% | [4] 27.6% | [5] 31.4% | [6] 2.95%

CCOP(=O)(OCC)/C(C#N)=C/c1cc(OC)ccc1OC
inactive: [1] 28.4% | [2] -4.75% | [3] -2.65% | [4] -8.9% | [5] -13.4% | [6] 11.8%

NCCCOc1ccccc1
inactive: [1] -3.6% | [2] -7.8% | [3] -5.1% | [4] -10.3% | [5] -7.05% | [6] -9.35%

FC1C2=C(SC1(F)F)C1CCC2C1 (configuration not stated)
inactive: [1] 4.9% | [2] -2.2% | [3] 28.1% | [4] 17.9% | [5] -4.05% | [6] 12.9%

CC1(C)OC2OC(C(O)COC(=O)c3ccccc3)C(Cl)C2O1 (configuration not stated)
inactive: [1] 26.6% | [2] 8.35% | [3] -1.6% | [4] -5.5% | [5] 14.2% | [6] 39.3%

CCOC(=O)c1c(/N=C/c2cc(Br)cc(Br)c2O)sc2c1CCCC2
inactive: [1] -14.2% | [2] -19.1% | [3] -13.2% | [4] -15.1% | [5] -13.9% | [6] -25.1%

O=C(O)CN1CCSc2ccccc2CN(CC(=O)O)CCSc2ccccc2C1
inactive: [1] 4.5% | [2] 3.1% | [3] -2.6% | [4] -32% | [5] 12.7% | [6] -8%

Cc1ccc(S(=O)(=O)Oc2c(Br)cc(-c3ccccc3)cc2Br)cc1
inactive: [1] 27.9% | [2] 3.4% | [3] 13.5% | [4] 6.65% | [5] -12.4% | [6] 18.6%

Oc1ccc(Cl)cc1CN1CCOCC1
inactive: [1] 31.3% | [2] 11.6% | [3] 36.1% | [4] 21.5% | [5] 13.3% | [6] 34.5%

CCCCCCCCCCCOC(=O)CCl
inactive: [1] 1.4% | [2] -13% | [3] -16.9% | [4] -12.3% | [5] -12.8% | [6] -7.4%

COc1ccc(Cl)cc1NC(=O)Nc1cc(C)ccc1Cl
inactive: [1] -8.35% | [2] 25.8% | [3] 27.4% | [4] -25.2% | [5] 28.8% | [6] 9.9%

Cc1ccc(S(=O)(=O)Nc2ccc(S(C)(=O)=O)cc2)cc1
inactive: [1] 2.4% | [2] -4.2% | [3] -5.6% | [4] -36.4% | [5] 3.85% | [6] 3.3%

CC(=O)NOCC1NC(=O)C(CONC(C)=O)NC1=O (configuration not stated)
inactive: [1] 14% | [2] 18.1% | [3] -47.1% | [4] -3.4% | [5] -48.2% | [6] -54.6%

C[Si](C)(C)c1ccc2c(c1O)C(=O)c1ccccc1C2=O
inactive: [1] 10.6% | [2] 16.9% | [3] 31.9% | [4] 53.6% | [5] -1.15% | [6] 3.3%

O=C(/C=C/c1ccco1)c1ccc(O)c(C(=O)O)c1
inactive: [1] -7.8% | [2] -1.25% | [3] -1% | [4] -39.5% | [5] -26.6% | [6] -2.9%

COc1ccc2c(c1)C/C(=C\c1ccc(O)c(OC)c1)C2=O
inactive: [1] -46.5% | [2] -14% | [3] -33.5% | [4] -9.9% | [5] 7.8% | [6] -10.1%

COc1ccc2[nH]c(-c3cccc(N(C)C)c3)cc(=O)c2c1
inactive: [1] -26.1% | [2] -8.1% | [3] -12.5% | [4] -3.95% | [5] -26% | [6] -70.6%

CCCC(=O)OC(C)COc1ccccc1 (configuration not stated)
inactive: [1] 31.4% | [2] 5.8% | [3] 21.3% | [4] -21.4% | [5] 13.4% | [6] 22.4%

O=C(NCc1cccnc1)Nc1cccc2c(NC(=O)NCc3cccnc3)cccc12
inactive: [1] -17.1% | [2] -6.3% | [3] 5.8% | [4] 14.5% | [5] -0.05% | [6] 13.9%

COC(=O)C1O[C@H]1c1cccc[n+]1[O-] (mixture of isomers)
inactive: [1] -0.3% | [2] -3.15% | [3] 5.7% | [4] 11.8% | [5] -8.2% | [6] -0.9%

O=C(NC1c2ccccc2CCc2ccccc21)C(F)(F)F
inactive: [1] 27.7% | [2] -7.75% | [3] 14.5% | [4] 3.05% | [5] 15.3% | [6] 22.6%

CC1=C(C(=O)NCc2ccccc2)C(c2cccc([N+](=O)[O-])c2)C(C(=O)NCc2ccccc2)=C(C)N1
inactive: [1] 19.6% | [2] 17.2% | [3] 9.05% | [4] 22.7% | [5] 19.2% | [6] 33.7%

Cn1cnc2c([nH]c(=O)n2C2OC(CO)C(O)C2O)c1=N (configuration not stated)
inactive: [1] 13.5% | [2] 1.05% | [3] 2% | [4] -35.4% | [5] 3.55% | [6] 9.55%

CC(=O)N1C(=O)C(=O)c2ccccc21
inactive: [1] 5.9% | [2] -5.4% | [3] -4.8% | [4] -25% | [5] -1.5% | [6] 23.5%

CCC(C)N=C1NS(=O)(=O)c2ccccc21 (configuration not stated)
inactive: [1] 9.5% | [2] -3.3% | [3] -2.4% | [4] 33.2% | [5] -8.55% | [6] 7.85%

Nc1ccc2c(c1)Oc1c(F)c(F)cc3c(=O)c(C(=O)O)cn-2c13
inactive: [1] 6.9% | [2] 11.2% | [3] 7.7% | [4] 16.1% | [5] 0% | [6] 48.1%

CC1CC(=O)CC[C@@H]1OCc1ccccc1 (some centres not stated)
inactive: [1] 5.95% | [2] -17.4% | [3] -5.05% | [4] 19.9% | [5] -8.95% | [6] 16.7%

O=C1Nc2ccccc2CS1
inactive: [1] 0.55% | [2] -4.9% | [3] -2.1% | [4] -5.85% | [5] 6.95% | [6] -1.05%

Cc1cccc(C)c1NC(=O)/C(Cc1nc2ccc([N+](=O)[O-])cc2[nH]c1=O)=N\NC(N)=O
inactive: [1] 55.4% | [2] 50.6% | [3] 30.9% | [4] 8.85% | [5] 66.5% | [6] 41.4%

CC(=O)[C@@]1(O)CC[C@H]2[C@@H]3C[C@H](C)C4=CC(=O)CC[C@]4(C)[C@H]3[C@@H](O)C[C@@]21C
inactive: [1] -27.9% | [2] -8.8% | [3] -19.1% | [4] -36.2% | [5] 12.7% | [6] -22.4%

Nc1ccc2c(c1)Cc1cc(O)ccc1-2
inactive: [1] 19.1% | [2] -8.75% | [3] 1.45% | [4] 6.3% | [5] 9.9% | [6] 4.35%

O=c1[nH]c(-c2ccccc2)c([N+](=O)[O-])c(=O)[nH]1
inactive: [1] 10.7% | [2] -6.25% | [3] -7.65% | [4] -60.2% | [5] 5.95% | [6] 13.6%

O=C(O)Cc1nc(Cl)ccc1Cl
inactive: [1] 16.1% | [2] -7.2% | [3] -0.3% | [4] -15.2% | [5] -1.25% | [6] -1.1%
